According to PubChem BioAssay (Tox21):
Records with an inconclusive call do not appear. Values without a mark were called inactive. Active and inactive are the calls of the source. Calls follow the shape of the dose curve; as a rule, active = well fitted curve in the direction sought with a large enough effect in the repeat runs; inconclusive = weak or mixed curves; inactive = no such curve, though single readings can be large; an effect the other way counts as inactive or inconclusive.
% is scaled to controls: 0 for no effect and ±100 for the full control effect; potency is read from the fitted curve at half-maximal effect.
Also: nearly all actives have a fitted effect of over 50% in size.

These molecules were tested against Voltage-gated inwardly rectifying potassium channel KCNH2 (Homo sapiens) (UniProt Q12809) (assay: Human Ether-a-go-go-Related Gene (hERG) channel small molecule antagonists: fluorescence cell-based qHTS assay (AID 1671200;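 as to activity change, negative = inhibition: hERG-expressing U2OS cells given a thallium stimulus after FluxOR II dye loading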)). Conditions: hERG-U2OS cells, FluxOR thallium flux fluorescence; series mostly up to 76.8 µM; activity change, negative = inhibition: at the top concentration.
Sequence of Voltage-gated inwardly rectifying potassium channel KCNH2 (Homo sapiens) (Q12809 whole entry, looked up): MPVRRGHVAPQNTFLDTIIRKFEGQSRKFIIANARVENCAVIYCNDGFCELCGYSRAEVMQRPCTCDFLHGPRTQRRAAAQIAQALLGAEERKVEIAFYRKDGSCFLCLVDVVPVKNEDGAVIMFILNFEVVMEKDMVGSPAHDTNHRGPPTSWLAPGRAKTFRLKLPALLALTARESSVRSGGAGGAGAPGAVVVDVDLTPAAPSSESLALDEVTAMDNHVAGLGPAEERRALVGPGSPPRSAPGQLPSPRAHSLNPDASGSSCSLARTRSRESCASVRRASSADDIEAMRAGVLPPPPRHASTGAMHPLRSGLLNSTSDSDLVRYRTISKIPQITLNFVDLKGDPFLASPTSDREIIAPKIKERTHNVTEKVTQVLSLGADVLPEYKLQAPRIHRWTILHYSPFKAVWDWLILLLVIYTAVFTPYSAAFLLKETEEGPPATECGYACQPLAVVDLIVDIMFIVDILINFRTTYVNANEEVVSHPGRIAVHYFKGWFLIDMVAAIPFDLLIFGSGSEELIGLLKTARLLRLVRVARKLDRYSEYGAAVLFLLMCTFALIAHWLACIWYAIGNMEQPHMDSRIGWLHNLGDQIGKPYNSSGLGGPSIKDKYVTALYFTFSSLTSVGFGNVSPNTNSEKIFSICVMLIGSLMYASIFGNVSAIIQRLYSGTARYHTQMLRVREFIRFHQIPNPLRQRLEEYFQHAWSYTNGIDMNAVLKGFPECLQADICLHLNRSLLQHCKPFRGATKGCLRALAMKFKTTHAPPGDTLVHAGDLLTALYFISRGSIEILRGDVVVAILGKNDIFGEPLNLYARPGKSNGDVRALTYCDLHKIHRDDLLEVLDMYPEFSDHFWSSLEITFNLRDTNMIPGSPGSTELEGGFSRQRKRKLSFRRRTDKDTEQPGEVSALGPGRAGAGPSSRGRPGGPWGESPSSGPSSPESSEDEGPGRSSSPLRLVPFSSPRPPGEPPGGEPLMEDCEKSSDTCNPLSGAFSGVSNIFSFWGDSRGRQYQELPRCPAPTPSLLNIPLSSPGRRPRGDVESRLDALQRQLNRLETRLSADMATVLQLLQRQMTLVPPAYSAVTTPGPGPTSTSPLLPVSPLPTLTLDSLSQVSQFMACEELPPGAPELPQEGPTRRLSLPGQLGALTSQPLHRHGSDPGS
Procedure, shortened: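 In this thallium-flux screen, overnight-cultured U2OS cells bearing the channel are dye-loaded in darkness for an hour, rested 10 min at room temperature, and then monitored kinetically at 480/540 nm for two minutes post-stimulus.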
`O=C1CCCCCO1` was tested, and the “activity change, negative = inhibition” value was 2.09%.
With `O=C(c1ccc(O)cc1)c1ccc(O)cc1` the “activity change, negative = inhibition” value was 1.03%.
For `C[C@@H](C1=C(CCN(C)C)Cc2ccccc21)c1ccccn1`, the Potency was 19 µM (active).
In the case of `c1ccc(OCc2ccc(CCCN3CCOCC3)cc2)cc1`, the Potency is reported as 12 µM (active).
`CCN(CC)CCNC(C(=O)OCCC(C)C)c1ccccc1` (centres undefined) was tested, and the Potency was 9.52 µM (active).
With `O=[N+]([O-])c1cc[n+]([O-])cc1` the “activity change, negative = inhibition” value was -3.98%.
`CCCCOC(=O)c1ccccc1C(=O)OCC(CC)CCCC` (centres undefined) was tested, and the “activity change, negative = inhibition” value was 1.78%.
For `CC(C)(C)C1CCCCC1O` (centres undefined), the “activity change, negative = inhibition” value was -1.59%.
`CC(=O)c1c(C)c([N+](=O)[O-])c(C(C)(C)C)c([N+](=O)[O-])c1C` was tested, and the “activity change, negative = inhibition” value was -27.7%.

These molecules were tested against Cytochrome P450 3A4 (Homo sapiens) (UniProt P08684) (assay: Cytochrome P450 Family 3 Subfamily A Member 4 (CYP3A4) small molecule antagonists: luciferase reporter qHTS assay (AID 1671201)). Conditions: P450-Glo CYP3A4 enzyme, luciferin luminescence, 1 h; series mostly up to 115 µM; activity change, negative = inhibition: at the top concentration.
Sequence of Cytochrome P450 3A4 (Homo sapiens) (P08684 whole entry, looked up): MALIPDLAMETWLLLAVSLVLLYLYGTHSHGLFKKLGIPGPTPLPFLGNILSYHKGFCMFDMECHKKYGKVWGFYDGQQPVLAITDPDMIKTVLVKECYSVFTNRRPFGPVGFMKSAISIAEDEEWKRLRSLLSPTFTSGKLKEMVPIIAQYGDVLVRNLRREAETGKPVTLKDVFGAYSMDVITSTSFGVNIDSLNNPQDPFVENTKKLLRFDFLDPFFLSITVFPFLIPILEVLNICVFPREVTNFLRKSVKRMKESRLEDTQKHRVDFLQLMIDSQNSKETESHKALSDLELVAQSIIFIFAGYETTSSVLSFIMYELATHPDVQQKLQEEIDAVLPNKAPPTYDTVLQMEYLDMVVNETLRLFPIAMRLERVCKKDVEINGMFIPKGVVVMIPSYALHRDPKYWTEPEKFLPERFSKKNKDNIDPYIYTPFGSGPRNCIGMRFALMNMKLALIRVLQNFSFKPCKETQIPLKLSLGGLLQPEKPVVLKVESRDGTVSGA
Procedure, shortened: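 CYP3A4 activity was followed with a P450-Glo proluciferin substrate. Test compounds in DMSO were preincubated 10 min; NADPH regeneration then ran 1 h, and light output was read 20 min after detection reagent.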
In the case of `Cn1c(=O)c2c(ncn2CC(O)CO)n(C)c1=O` (centres undefined), the “activity change, negative = inhibition” value is reported as 6.07% [at 52.9 µM].
For `NCc1ccccc1`, the “activity change, negative = inhibition” value was 3.67%.
In the case of `CCCCCCc1ccc(N)cc1`, the Potency is reported as 35.6 µM (active).
For `CC(C)c1ccccc1C(C)C`, the Potency was 22.5 µM (active).
`Nc1nc(N)c2nc(CNc3ccc(C(=O)N[C@@H](CCC(=O)O)C(=O)O)cc3)cnc2n1` was tested, and the “activity change, negative = inhibition” value was 0.543%.
`Cc1ccc2c(ccc3ccccc32)c1` was tested, and the “activity change, negative = inhibition” value was -23%.
With `O=C1CCCCCO1` the “activity change, negative = inhibition” value was 1.93%.
`C[C@@H](C1=C(CCN(C)C)Cc2ccccc21)c1ccccn1` was tested, and the “activity change, negative = inhibition” value was 3.37% [at 52.9 µM].
With `O=[N+]([O-])c1cc[n+]([O-])cc1` the Potency was 63.3 µM (active).
With `CC(C)(C)C1CCCCC1O` (centres undefined) the “activity change, negative = inhibition” value was 0.963%.
